PubChem BioAssay (NCATS)
Results filed as inconclusive are left out. Entries that show only a call come without a potency. The source made the active and inactive calls. Calls come from the whole dose curve; tested in HEK293 reporter line.

Test: qHTS for Inhibitors of the Functional Ribonucleoprotein Complex (vRNP) of Lassa (LASV) Arenavirus: LASV Primary Screen - GLuc reporter signal (AID 1347082); note: nearly all actives have a fitted effect of over 60% in size
Conditions: LASV minigenome vRNP, Gaussia luciferase reporter; series mostly up to 57.5 µM
Potency is the fitted concentration of half-maximal effect.

Compound | Potency
CC(=O)c1ccc[nH]1 | inactive
C=CC(C)(C)c1c2occc2c(O)c2ccc(=O)oc12 | inactive
O=C1C=CC(O)(c2cc(=O)c3c(O)cc(O)cc3o2)C=C1 | 17.8 µM (active)
COc1cc(/C=C/C(=O)c2ccc(O)cc2O)ccc1O | inactive
CC(C)c1oc(=O)cc2c1[C@@H](O)[C@H]1OC(=O)[C@@]3(C)CC[C@@H](O)[C@@]2(C)C13 (some centres not stated) | 5.62 µM (active)
CCCCCOC(=O)Nc1nc(=O)n([C@@H]2O[C@H](C)[C@@H](O)C2O)cc1F (some centres not stated) | inactive
COC(=O)c1cc(O)cc(OC)c1Oc1cc(C)cc(O)c1C(=O)O | inactive
C[C@]12CC[C@H](O)C[C@H]1CC[C@@H]1C2CC[C@]2(C)[C@@H](C3=CC(=O)OC3)[C@@H](O)C[C@]12O (some centres not stated) | 6.31 µM (active)
O=C(O)CCNc1cc(N2CCc3ccccc3CC2)nc(-c2ccccn2)n1 | inactive
C[C@H]1CCC[C@@H](O)CCC/C=C/c2cc(O)cc(O)c2C(=O)O1 | inactive
O=c1c(-c2ccc(O)cc2)coc2c(C3OC(CO)C(O)C(O)C3O)c(O)ccc12 (configuration not stated) | inactive
C=C1C(=O)[C@@]23[C@H](O)C[C@@H]4C(C)(C)CC[C@H](O)[C@]4(C)[C@@H]2C[C@H](O)[C@@H]1[C@H]3O | 8.91 µM (active)
Oc1ccc(C2CCN(c3ccnc4ccccc34)CC2)cc1O | 15.3 µM (active)
CON=C(C(=O)N[C@@H]1C(=O)N2C(C(=O)O)=C(CSC(=O)c3ccco3)CS[C@H]12)c1csc(N)n1 | inactive
CC(C)(O)CC[C@@H](O)[C@](C)(O)[C@H]1CC[C@@]2(O)C3=CC(=O)[C@@H]4C[C@@H](O)[C@@H](O)C[C@]4(C)[C@@H]3CC[C@]12C | inactive
COc1ccc([C@@H]2CC(=O)c3c(O)cc(O[C@@H]4O[C@H](CO)[C@@H](O)[C@H](O)[C@H]4OC4O[C@@H](C)[C@H](O)[C@@H](O)[C@H]4O)cc3O2)cc1O (some centres not stated) | inactive

Compound | Potency
CC(=O)O[C@@]12CO[C@@H]1C[C@H](O)[C@@]1(C)C(=O)[C@H](O)C3=C(C)[C@@H](O)C[C@@](O)([C@@H](OC(=O)c4ccccc4)C12)C3(C)C (some centres not stated) | inactive
COC(=O)C1CC23C=CCN4CCC5(c6ccccc6NC15C2C)C43 (configuration not stated) | inactive
O=c1ccn([C@@H]2O[C@H](COP(=O)(O)O)[C@@H](O)[C@H]2O)c(=O)[nH]1 | inactive
C=C1C(C)C2C(Cc3ccccc3)NC(=O)C23C(OC(C)=O)C=CC(C)(O)CC(C)CC=CC3C1O (configuration not stated) | inactive
CCCCCC(=O)N[C@@H](c1ccccc1)[C@@H](O)C(=O)O[C@H]1C[C@@]2(O)[C@@H](OC(=O)c3ccccc3)C3[C@](C)(C(=O)[C@H](O)C(=C1C)C2(C)C)[C@@H](OC1OCC(O)C(O)C1O)C[C@H]1OC[C@@]31OC(C)=O (some centres not stated) | inactive
COc1cc([C@@H]2c3cc4c(cc3C[C@H]3COC(=O)[C@@H]32)OCO4)cc(OC)c1O | inactive
CNCCCCc1cnc(C)c2[nH]c3ccccc3c12 | inactive
C=C1C(=O)O[C@@H]2C[C@@H](C)[C@H]3C=CC(=O)[C@]3(O)C[C@@H]12 | inactive
O=C(/C=C/c1ccccc1)NCCc1ccccc1 | inactive
CC=CC(=O)N(CC)c1ccccc1C | inactive
Oc1ccc([C@@H]2Oc3ccc(O)cc3[C@@H]3CCC[C@@H]32)cc1 | inactive
CO[C@H]1[C@@H](O)[C@@H](C)O[C@H](O[C@H]2[C@H](Oc3cccc4c(O)c5c(=O)oc6ccc(C)c7c(=O)oc(c34)c5c67)O[C@H](C)[C@H](O)[C@@H]2O)[C@@H]1O | inactive
COc1ccnc2[nH]cc(C(=O)C(=O)N3CCN(C(=O)c4ccccc4)C[C@@H]3C)c12 | inactive
CC(=O)O[C@@]12CO[C@@H]1C[C@@H](O)[C@@]1(C)C(=O)[C@H](O)C3=C(C)[C@@H](OC(=O)[C@H](O)[C@@H](NC(=O)c4ccccc4)c4ccccc4)C[C@@](O)([C@@H](OC(=O)c4ccccc4)C12)C3(C)C (some centres not stated) | inactive
C/C=C(\C)C(=O)N[C@@H](c1ccccc1)[C@@H](O)C(=O)O[C@H]1C[C@@]2(O)[C@@H](OC(=O)c3ccccc3)C3[C@](C)(C(=O)[C@H](O)C(=C1C)C2(C)C)[C@@H](O)C[C@H]1OC[C@@]31OC(C)=O (some centres not stated) | inactive
CC(=O)O[C@@H]1CC[C@@]2(C)[C@H](C1)[C@H](OC(C)=O)C[C@@H]1[C@@H]2C[C@H]2[C@@H]3CN4C[C@H](C)CC[C@H]4[C@H](C)[C@H]3CC[C@@]12O | inactive
